Experimental findings from PubChem BioAssay AID589 (National Center for Advancing Translational Sciences (NCATS), 2007) are described below.

Screen size: about 59,000 compounds; about 6,200 (11%) were called active. Inconclusive results (about 9%) are left out. No stated cut-off is given here; in the data, active means max dye-equivalent concentration above about 10 nM; inconclusive means mostly about 1.1 nM to 9.6 nM; inactive means weaker than that. For the sample, actives were picked, then their nearest neighbours and some compounds at random.

The assay in a line: qHTS Assay for Spectroscopic Profiling in 4-MU Spectral Region. The conditions noted are these: compound autofluorescence, 340/450 nm, 4-MU equivalents; stronger effect = higher value. A digest of the protocol: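 Intrinsic fluorescence at 340/450 nm (ex/em) was read after 15 min at room temperature in pH 8.0, 100 mM Tris. Each compound concentration expressed as 4-MU-equivalent concentration from a six-point 4-MU standard series on each plate.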
For the compound `CC(=O)Nc1ccc(N2CCOCC2)c(C(=O)Nc2cccc(C)c2)c1`, the max dye-equivalent concentration entry is “inactive”.

Regarding `Cn1c(=S)c2[nH]c(SCCCc3ccccc3)nc2n(C)c1=O`, the max dye-equivalent concentration is 13 nM (active).

Turning to `O=C(CN(Cc1ccccc1)C(=O)c1ccc2c(c1)OCCO2)NCc1ccc2c(c1)OCO2`, the max dye-equivalent concentration result is “inactive”.

As for `O=C(Nc1nnc(CCc2ccccc2)s1)C1CCCO1` (stereo not given), the max dye-equivalent concentration result was “inactive”.

As to `NC1(C(=O)OCc2ccccc2)CCCC1`, the max dye-equivalent concentration result was “inactive”.

Turning to `COc1cccc(NC(=O)Cn2cnc3sc(C)c(S(=O)(=O)N4CCN(C)CC4)c3c2=O)c1`, the max dye-equivalent concentration entry is “inactive”.

On to `O=C(Oc1ccc2c(c1)CCC2)N1CCOCC1`, for which the max dye-equivalent concentration result is “inactive”.

For the compound `Cc1cc(N2C(=O)c3ccc(C(=O)NCc4ccccc4)cc3C2=O)no1`, the max dye-equivalent concentration entry was “inactive”.

For `CCOC(=O)c1cc2n(c1C)-c1ccccc1C2=O`, the max dye-equivalent concentration entry is “inactive”.

With `O=C(CSc1nnc(-c2ccc(NS(=O)(=O)c3ccccc3)cc2)o1)NCC1CCCO1` (stereo not given), the max dye-equivalent concentration entry was “inactive”.

On to `CCCC(=O)N(CCc1ccccc1)Cc1nc2ccccc2c(=O)[nH]1`, for which the max dye-equivalent concentration entry is “inactive”.

Consider `Cc1cc(C)c(C#N)c(SCS(=O)c2ccc(C(C)(C)C)cc2)n1` (stereo not given), for which the max dye-equivalent concentration result is “inactive”.

Consider `CC(C)C(NC(=O)OCc1ccccc1)C(=O)OCC(=O)N1C(C)CCCC1C` (stereo not given), for which the max dye-equivalent concentration is 37 nM (active).

As to `Cc1cnc(CNc2nc(-c3cccnc3)nc3ccccc23)cn1`, the max dye-equivalent concentration entry was “inactive”.

For `CC1(C)CC(=O)C=C(NCCCN2CCCC2=O)C1`, the max dye-equivalent concentration entry was “inactive”.

Take `CCOC(=O)N1CC=C2C(C#N)=C(N)C(C#N)(C#N)[C@H](c3cccs3)[C@H]2C1`: the max dye-equivalent concentration was 27 nM (active).

With `COc1cc(C2C3C(=O)N(c4ccccc4)C(=O)C3ON2c2ccccc2)ccc1O` (stereo not given), the max dye-equivalent concentration entry is “inactive”.

Turning to `COc1ccc(-n2c(SCC(=O)Nc3ccc4c(c3)OCO4)nnc2C(C)N2CCCCC2)cc1` (stereo not given), the max dye-equivalent concentration result was “inactive”.

As for `O=C(NCCCN1CCN(c2ccccc2F)CC1)C1CCC(=O)N1C1CCCCC1` (stereo not given), the max dye-equivalent concentration entry was “inactive”.

Take `CC(=O)N1CCC2(CC1)CCN(c1ccncc1)CC2`: the max dye-equivalent concentration entry was “inactive”.

On to `C=CCn1c(C2CC(=O)N(c3ccc(C)cc3)C2)nc2ccccc21` (stereo not given), for which the max dye-equivalent concentration entry was “inactive”.

Consider `O=C(CSc1nnc(-c2cccnc2)n1Cc1ccco1)c1ccc(Cl)cc1`, for which the max dye-equivalent concentration result was “inactive”.

As for `COC(=O)C1=C(C)NC(=O)NC1/C=C/c1ccccc1` (stereo not given), the max dye-equivalent concentration entry was “inactive”.

On to `CCSC1=C(C#N)C(=O)n2c1cc1c2CCCC1`, for which the max dye-equivalent concentration result was “inactive”.

In the case of `CC1(C)SC2c3ccccc3C(=O)N2[C@@H]1C(=O)NCc1ccco1` (stereo not given in full), the max dye-equivalent concentration result is “inactive”.

Take `CC(=O)N=c1ncn(CC(COC(C)=O)OC(C)=O)c2nc[nH]c12` (stereo not given): the max dye-equivalent concentration result is “inactive”.

Regarding `CN(C(=O)COc1nnc(-c2cccs2)c(-c2cccs2)n1)c1ccccc1`, the max dye-equivalent concentration entry is “inactive”.

In the case of `CCNc1ncc2nc(CCc3ccccc3)c(=O)n(-c3ccc(OC)cc3)c2n1`, the max dye-equivalent concentration is 12 nM (active).

`CCC(c1nnnn1Cc1ccccc1)N(Cc1cc2cc(OC)ccc2[nH]c1=O)CC1CCCO1` (stereo not given): the max dye-equivalent concentration is 32 nM (active).

For `COC(=O)CN(c1cccc(C(C)=O)c1)S(C)(=O)=O`, the max dye-equivalent concentration result is “inactive”.

Consider `O=C(CSc1nnc(-c2cnccn2)n1Cc1ccco1)c1ccc(Cl)c(Cl)c1`, for which the max dye-equivalent concentration entry was “inactive”.

As to `CC(C)OCCCNc1ncnc2c1[nH]c1ccc(F)cc12`, the max dye-equivalent concentration is 12 nM (active).

Consider `COC(=O)c1c(NC(=O)c2cccs2)sc2c1CCCC2`, for which the max dye-equivalent concentration is 90 nM (active).

`C[N+]1(CCN=C=NC2CCCCC2)CCOCC1`: the max dye-equivalent concentration entry was “inactive”.

Turning to `O=C(CCc1ccccc1)Nc1cccc(-c2nnc(-c3ccco3)o2)c1`, the max dye-equivalent concentration entry is “inactive”.

With `COc1cc(OC)cc(-c2nc3nc(C)c(CCC(=O)NCc4ccco4)c(C)n3n2)c1`, the max dye-equivalent concentration result was “inactive”.

As for `N#Cc1c2c(c(-c3ccccc3)[nH]c1=O)CCCC2`, the max dye-equivalent concentration is 16 nM (active).

As for `CCCCC(CCC(=O)Nc1ccc(C(=O)OCC)cc1)C(=O)O` (stereo not given), the max dye-equivalent concentration entry is “inactive”.

Regarding `CCCC(=O)NC(C)C(c1cccs1)N1CCN(c2ccccc2)CC1` (stereo not given), the max dye-equivalent concentration result was “inactive”.

For `COc1ccc(-c2nnc(SCC(=O)c3ccco3)n2-c2ccccc2)cc1`, the max dye-equivalent concentration entry was “inactive”.

For `Cc1ccc(C(c2nnnn2C(C)(C)C)N2CCc3ccccc3C2)cc1` (stereo not given), the max dye-equivalent concentration entry was “inactive”.

Consider `Cc1ccc(-c2c3c(=O)n(C)c(=O)n(C)c3cn2-n2cnnc2)cc1`, for which the max dye-equivalent concentration entry was “inactive”.

Regarding `COc1ccc(OC)c(NC(=O)CSc2nc(N)c(-c3ccccc3)c(=O)[nH]2)c1`, the max dye-equivalent concentration result is “inactive”.

For `Cc1ccccc1N1C(=O)C2ON(c3ccccc3)C(c3ccncc3)C2C1=O` (stereo not given), the max dye-equivalent concentration result is “inactive”.

Turning to `CSc1cccc(NC(=O)CSc2ccccc2)c1`, the max dye-equivalent concentration entry was “inactive”.

With `Cc1ccc(Oc2ccc(N)cc2)cc1`, the max dye-equivalent concentration entry is “inactive”.

As to `NC(=O)C1CCN(C(=O)c2ccc(C(F)(F)F)cc2)CC1`, the max dye-equivalent concentration entry was “inactive”.

Take `CCOC(=O)c1c(C(C#N)C#N)cc(C)nc1C`: the max dye-equivalent concentration entry was “inactive”.

On to `CCOC(=O)c1ccc(N2C(=O)CC(Sc3nc(O)c(CC)c(=O)[nH]3)C2=O)cc1` (stereo not given), for which the max dye-equivalent concentration result was “inactive”.

For `COc1cccc(-c2nc(Nc3ccncc3)c3ccccc3n2)c1`, the max dye-equivalent concentration result is “inactive”.

Turning to `O=C1c2ccccc2C(=O)N1CCc1nn[nH]n1`, the max dye-equivalent concentration entry is “inactive”.

For `Cc1cc(O)ccc1-c1cnc2ccccc2n1`, the max dye-equivalent concentration entry is “inactive”.

As for `CC1(C)C(=O)C2(CCCCC2)C(=O)OC1c1cccs1` (stereo not given), the max dye-equivalent concentration result is “inactive”.

`COC(=O)[C@H](C)NC(=O)Nc1ccc(OC(F)(F)F)cc1`: the max dye-equivalent concentration result is “inactive”.

`COc1ccc(OC)c(N=Cc2c(O)[nH]c3ccccc23)c1`: the max dye-equivalent concentration is 59 nM (active).
